Several values for one entry are separate records, joined by “and”; a condition that tells them apart may be missing. Identical values can stand only once. Inconclusive results are not listed. Activity calls are given as the source filed them. Calls come from the whole dose curve; as a rule, active = well fitted curve in the direction sought with a large enough effect; inconclusive = small, poorly fitted or top-dose-only effect, or another doubt; inactive = no such curve, though single readings can be large; an effect the other way counts as inactive or inconclusive.
What was measured:
[1] = qHTS Assay for Identifying Gametocytocidal Compounds (AID 743244);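 note: % is set by controls: 0 for no effect and ±100 for the full control effect; actives lower the fluorescent signal which means gametocytes are killed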; conditions: P. falciparum 3D7 stage III-V gametocytes, alamarBlue, 72 h; max response: stronger effect = lower value
In short: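 Stage III–V gametocytes of P. falciparum 3D7 were seeded at 20,000 cells/well onto pre-dispensed compounds. After 72 h, 37 °C, 5% CO2, alamarBlue was added for another 24 h.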

[2] = molecular target: Arylsulfatase A (Homo sapiens) (UniProt P15289); experiment: qHTS screen for enhancers of Arylsulfatase A (ASA1): LOPAC Validation Assay (AID 720538); conditions: outcome: dose series up to 57.5 µM
In short: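 MLD patient fibroblasts (SV40, ASA-I179S), 1536-well; adhere 6 hrs; cpd 48h, 37 degree C, 5% CO2; pNCS 0.5mM final in lysis buffer, 14h RT; stop 1N NaOH final; fluor. Ex525/Em598.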

[3] = qHTS for compounds that reverse cellular toxicity of Amyloid beta (A-beta) peptide in yeast: LOPAC Validation Assay (AID 720559);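 note: plate controls were DMSO for no effect and equimolar ferric chloride plus clioquinol rescue for full effect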
In short: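 Medium dispensed, compounds pinned, A-beta yeast suspension added; plates held at 30 C for 48 hr; absorbance measured at 600 nm to gauge growth; values scaled between DMSO and FeCl3/clioquinol (equimolar) controls.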

[4] = qHTS for Activators of Parkin Expression: LOPAC Validation Assay (NLuc Reporter) (AID 720572)
In short: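 Cells harboring the Parkin-promoter coincidence reporter were treated for 24 h at seven concentrations. NLuc output was measured sequentially after the FLuc channel and scaled between DMSO and positive control values.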

[5] = qHTS for Activators of Parkin Expression: LOPAC Validation Assay (FLuc Reporter) (AID 720573)
In short: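 Cells seeded, 24 h; compounds pinned, 7-pt dose response; 24 h at 37 C/5% CO2; volume reduced; FLuc reagent 10 min RT; luminescence read. Normalization: DMSO = 0, positive control = 100%.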

[6] = molecular target: T1, Hexokinase-4 (Homo sapiens) + Glucokinase regulatory protein (Homo sapiens) (UniProt P35557+Q14397); experiment: qHTS assay for inhibitors of recombinant human GCK-GKRP interaction: Diaphorase-coupled assay (AID 743205)
In short: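 25 mM Hepes pH 7.6, 5 mM glucose, 0.4 mM ATP, 4 U/ml G6PDH; 10 nM each GST-GCK/FLAG-GKRP. Kinetic fluorescence read, 1/min × 30 min. Normalized: DMSO ± enzyme = max/min.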

[7] = molecular target: T1, Hexokinase-4 (Homo sapiens) + Glucokinase regulatory protein (Homo sapiens); experiment: qHTS assay for inhibitors of recombinant human GCK-GKRP interaction: ADP-Glo assay (AID 743206);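 note: plate controls were DMSO plus enzyme for no effect and no enzyme for full effect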
In short: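 Pin-transferred compounds meet a 15 nM GST-GCK/15 nM FLAG-GKRP/2 uM S6P mix (dispense concentrations). ATP is then added to 0.4 mM final with 5 mM glucose, and the reaction runs 60 min at room temperature. ADP is quantified luminescently.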

[8] = molecular target: T1, Hexokinase-4 (Homo sapiens) + Glucokinase regulatory protein (Homo sapiens); experiment: qHTS assay for inhibitors of recombinant human GCK-GKRP interaction: HTRF assay (AID 743207);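 note: 0% = DMSO with GCK present and -100% = DMSO wells lacking GCK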
In short: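 5 nM GST-GCK + 5 nM FLAG-GKRP + 2 uM S6P, pH 7.1 buffer (25 mM Hepes, 2 mM MgCl2, 25 mM KCl, 1 mM DTT, Tween/BSA); pin-transferred cpd; anti-FLAG XL665/anti-GST K; 60 min RT; HTRF.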

Measured: max response

T1 sequence (P35557 whole entry, looked up): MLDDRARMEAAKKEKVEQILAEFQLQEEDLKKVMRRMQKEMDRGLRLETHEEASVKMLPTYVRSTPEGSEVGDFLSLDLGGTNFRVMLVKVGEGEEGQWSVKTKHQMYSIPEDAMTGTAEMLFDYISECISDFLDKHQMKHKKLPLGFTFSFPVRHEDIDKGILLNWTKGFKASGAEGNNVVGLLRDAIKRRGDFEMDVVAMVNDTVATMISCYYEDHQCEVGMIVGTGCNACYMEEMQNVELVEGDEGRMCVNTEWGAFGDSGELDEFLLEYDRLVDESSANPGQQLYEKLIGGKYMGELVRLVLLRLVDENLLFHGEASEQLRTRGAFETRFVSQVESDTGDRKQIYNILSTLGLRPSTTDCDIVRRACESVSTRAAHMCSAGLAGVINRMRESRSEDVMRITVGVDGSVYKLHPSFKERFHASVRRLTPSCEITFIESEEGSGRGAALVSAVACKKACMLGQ
T1 sequence (Q14397 whole entry, looked up): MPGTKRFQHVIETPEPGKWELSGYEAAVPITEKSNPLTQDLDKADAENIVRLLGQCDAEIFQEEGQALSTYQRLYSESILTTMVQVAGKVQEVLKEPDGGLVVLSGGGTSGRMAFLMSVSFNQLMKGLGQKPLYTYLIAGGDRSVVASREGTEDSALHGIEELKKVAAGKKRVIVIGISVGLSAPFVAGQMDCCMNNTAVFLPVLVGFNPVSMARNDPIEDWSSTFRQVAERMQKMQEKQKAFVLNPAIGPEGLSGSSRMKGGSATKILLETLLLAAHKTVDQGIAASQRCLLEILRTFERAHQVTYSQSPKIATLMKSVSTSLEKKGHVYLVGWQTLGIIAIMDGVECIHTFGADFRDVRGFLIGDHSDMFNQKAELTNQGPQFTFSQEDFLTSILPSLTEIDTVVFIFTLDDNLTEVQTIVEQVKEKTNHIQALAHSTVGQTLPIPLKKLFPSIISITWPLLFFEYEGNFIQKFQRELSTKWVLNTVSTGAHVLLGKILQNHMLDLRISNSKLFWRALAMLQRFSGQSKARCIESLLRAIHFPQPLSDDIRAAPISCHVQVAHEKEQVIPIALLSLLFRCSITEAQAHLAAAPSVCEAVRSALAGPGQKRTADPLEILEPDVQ
Sequence of Arylsulfatase A (Homo sapiens) (P15289 whole entry, looked up): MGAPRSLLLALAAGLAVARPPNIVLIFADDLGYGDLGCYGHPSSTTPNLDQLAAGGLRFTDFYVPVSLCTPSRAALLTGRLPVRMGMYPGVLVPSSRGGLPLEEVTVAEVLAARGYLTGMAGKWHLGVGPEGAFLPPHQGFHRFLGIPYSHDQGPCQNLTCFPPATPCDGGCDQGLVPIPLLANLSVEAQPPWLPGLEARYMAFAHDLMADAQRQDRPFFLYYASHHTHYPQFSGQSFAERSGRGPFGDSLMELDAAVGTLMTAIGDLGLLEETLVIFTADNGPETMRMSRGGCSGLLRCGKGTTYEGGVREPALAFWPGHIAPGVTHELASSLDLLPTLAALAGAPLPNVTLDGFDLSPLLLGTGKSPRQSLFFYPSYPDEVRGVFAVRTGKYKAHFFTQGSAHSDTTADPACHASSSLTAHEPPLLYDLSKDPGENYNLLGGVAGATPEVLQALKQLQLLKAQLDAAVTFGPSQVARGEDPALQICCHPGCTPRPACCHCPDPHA

CN(CCOc1ccc(CC2SC(=O)NC2=O)cc1)c1ccccn1 (stereo not given)
inactive: [1] 11.4%

CCN[C@H]1C[C@H](C)S(=O)(=O)c2sc(S(N)(=O)=O)cc21
inactive: [1] 4.01%

COC(=O)Nc1nc2ccc(S(=O)c3ccccc3)cc2[nH]1 (stereo not given)
inactive: [1] 20.6%

COc1nc(N)nc2c1ncn2[C@@H]1O[C@H](CO)[C@@H](O)[C@@H]1O
inactive: [1] 4.43%

CCN1CCCC1CNC(=O)c1cc(S(N)(=O)=O)ccc1OC (stereo not given)
inactive: [2] | [3] | [4] | [5] | [6] | [7] | [8] | [1] 13%

CC(C)OC(=O)OCOP(=O)(CO[C@H](C)Cn1cnc2c(N)ncnc21)OCOC(=O)OC(C)C
inactive: [1] 5.62% and 30.5%

Cc1ccc(S(=O)(=O)N[C@@H](Cc2ccccc2)C(=O)CCl)cc1
inactive: [2] | [3] | [4] | [5] | [6] | [7] | [8] | [1] 11.5%

Cc1cccc(N(C)C(=S)Oc2ccc3ccccc3c2)c1
inactive: [1] 6.54%

CC1CC2C3CCC4=CC(=O)C=C[C@]4(C)[C@@]3(F)[C@@H](O)C[C@]2(C)[C@@]1(O)C(=O)CO (stereo not given in full)
inactive: [2] | [3] | [4] | [5] | [6] | [7] | [8] | [1] 8.59%

CCN(CC)CC#CCOC(=O)C(O)(c1ccccc1)C1CCCCC1 (stereo not given)
inactive: [2] | [3] | [4] | [5] | [6] | [7] | [8] | [1] -0.0303% and 25.9%

O=C(O)C1CCCN(CCC=C(c2ccccc2)c2ccccc2)C1 (stereo not given)
inactive: [3] | [4] | [5] | [6] | [7] | [8] | [1] 17.5%
